LDHA inh = LDHA (human) enzyme inhibition; P00338; purified LDHA, NADH/diaphorase-resazurin fluorescence; active compounds read low; activity change, % (values are at about 110 or 230 µM); hit rate 0.15% among 480,000; in the data active = activity change below about -30%; inconclusive = mostly about -25% to -30%
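Human LDH5 (2 nM) was incubated with 0.06 mM NADH and 0.2 mM pyruvate for 5 min at room temperature in Tris pH 7.4. Remaining NADH was coupled through diaphorase/resazurin, and resorufin fluorescence was read at 0 and 20 min.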
Gal4-VP16 FLuc = counter-screen for ROR gamma inhibitors: Gal4-VP16 reporter | Drosophila S2 Gal4-VP16 UAS-luciferase, luminescence, 20 h | Potency, µM (top dose mostly 53.6 µM), actives largely listed as inhibitors | hit rate 3.5% among 310,000;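 note: Gal4-VP16 expression switched on by copper sulfate through the metallothionein promoter; nearly all actives have a fitted effect of over 50% in size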
RORgamma inh = inhibitors of mouse ROR gamma transcriptional activity. hit rate 5.4% among 310,000. Drosophila S2 Gal4-RORgamma UAS-luciferase reporter, 20 h. Potency, µM (top dose mostly 53.6 µM), usual class: inhibitors; note: nearly all actives have a fitted effect of over 60% in size
Target sequence (P51450 whole entry, looked up, the tested form may be a part): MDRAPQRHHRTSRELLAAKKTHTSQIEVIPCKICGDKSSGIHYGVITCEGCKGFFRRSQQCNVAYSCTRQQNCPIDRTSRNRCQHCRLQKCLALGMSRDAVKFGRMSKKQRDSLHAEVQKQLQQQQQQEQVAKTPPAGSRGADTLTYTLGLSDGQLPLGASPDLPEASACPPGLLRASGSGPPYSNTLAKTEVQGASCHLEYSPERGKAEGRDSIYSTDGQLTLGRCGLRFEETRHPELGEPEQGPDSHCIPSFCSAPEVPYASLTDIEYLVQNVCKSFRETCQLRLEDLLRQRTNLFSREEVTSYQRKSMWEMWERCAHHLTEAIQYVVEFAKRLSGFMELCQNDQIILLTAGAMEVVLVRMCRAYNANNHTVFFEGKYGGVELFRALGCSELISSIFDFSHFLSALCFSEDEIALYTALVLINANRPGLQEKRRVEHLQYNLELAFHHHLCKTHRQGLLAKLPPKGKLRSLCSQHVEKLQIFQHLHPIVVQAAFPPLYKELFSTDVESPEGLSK
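Schneider cells (Drosophila), stable Gal4 DBD–ROR gamma + UAS-luc; 1 hr cmpd preincubation; Cu2+ induction 700 uM final; 20 hr ambient; luminescence.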
TDP1 cell noCPT = qHTS for Inhibitors of human tyrosyl-DNA phosphodiesterase 1 (TDP1): qHTS in cells in absence of CPT; DT40 Tdp1-/- hTDP1 cells, no CPT, ATP luminescence, 48 h; Potency, µM (titrated, usually from 46.2 µM), actives largely listed as inhibitors; hit rate 15% among 420,000; AID 686978, 2013; note: nearly all actives have a fitted effect of over 55% in size
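Readout: luminescence from CellTiter-Glo after 30 min in the dark at RT. Cells: DT40 Tdp1-/- with stable hTDP1, 400/well. Exposure: compounds alone, ≥48 hr, 37 °C.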
DT40 TDP1 CPT = DT40-hTDP1 cell growth loss with CPT. AID 686979. Potency, µM (top dose mostly 46.2 µM), usual class: inhibitors. chicken DT40 Tdp1-/-;hTDP1 cells + 20 nM CPT, ATP luminescence, 48 h. hit rate 12% among 420,000; note: nearly all actives have a fitted effect of over 55% in size
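Chicken DT40 Tdp1-/- cells complemented with human TDP1, 400 cells/well, exposed to compounds plus 20 nM camptothecin for at least 48 h at 37 C; viability read as ATP content by CellTiter-Glo luminescence.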
IL1B secr inh = blocks inflammasome-driven IL-1 beta release; THP-1 LPS/ATP IL-1B secretion, AlphaLISA, 16 h; active compounds read low; hit rate 4.7% among 360,000; activity change, % at 57.5 µM; AID 743279; in the data active = activity change below about -50%; inconclusive = mostly about -30% to -49%
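THP-1 cells pretreated 1 hr with compounds (up to 57.5 uM final), then stimulated with LPS (250 ng/mL final) plus ATP (1.25 mM final); secreted IL-1B measured by AlphaLISA after 16 hr, decreased signal indicating inhibition.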
Numbers stand for hits; [ ] = another dose, or the depositor's remark. Compounds with a hit are over-represented: about 18% of the library has one in this group of screens. Unless noted, calls come from the whole dose curve; as a rule, active = well fitted curve in the direction sought with a large enough effect; inconclusive = small, poorly fitted or top-dose-only effect, or another doubt; inactive = no such curve, though single readings can be large; an effect the other way counts as inactive or inconclusive.

Results for Cc1cccc(NC(=S)N(CCN(C)C)Cc2cc3cccc(C)c3[nH]c2=O)c1 ?
LDHA inh: inactive; Gal4-VP16 FLuc: inactive; RORgamma inh: inactive; TDP1 cell noCPT: 6.5µM; DT40 TDP1 CPT: inconclusive; IL1B secr inh: inconclusive

Results for CC(=O)Nc1ccccc1OCc1cc(C)cc(C)c1 ?
LDHA inh: inactive

Results for Cc1ccc(-n2c(C)c3c(C)nnc(C)c3c2C)cc1 ?
Gal4-VP16 FLuc: inactive; RORgamma inh: inconclusive

How did C=CC[C@H](CC(=O)N(CCO)Cc1ccccc1)C(=O)N[C@@H](COC(=O)[C@H](CC=C)CC(=O)OC(C)(C)C)Cc1c[nH]c2ccccc12 do in these assays?
LDHA inh: inactive; TDP1 cell noCPT: 16µM; DT40 TDP1 CPT: 15µM; IL1B secr inh: -62

What do the screens show for `O=C(Oc1c(Sc2ccc(Cl)cc2)c(=O)oc2ccccc12)c1ccccc1`?
LDHA inh: inactive

What do the screens show for `O=C(c1ccc(Cl)cc1Cl)c1ncc(C(F)(F)F)cc1Cl`?
LDHA inh: inactive; Gal4-VP16 FLuc: inactive; RORgamma inh: inactive; TDP1 cell noCPT: inactive; DT40 TDP1 CPT: inactive; IL1B secr inh: inactive

How did Cc1ccc(-n2nc3c(c2NC(=O)/C=C\c2ccc4c(c2)OCO4)CSC3)cc1 do in these assays?
LDHA inh: inactive; Gal4-VP16 FLuc: inactive; RORgamma inh: inactive; TDP1 cell noCPT: 18µM; DT40 TDP1 CPT: inconclusive; IL1B secr inh: inactive

What do the screens show for `O=C1C2=CC[C@H]3C(=O)N(Cc4ccccc4)C(=O)[C@@H]3[C@@H]2[C@H](O)[C@@H]2O[C@H]12`?
Gal4-VP16 FLuc: inconclusive; RORgamma inh: 2.2µM

Results for O=S(=O)(Nc1nc2ccccc2nc1Nc1ccc2c(c1)OCCO2)c1ccc(Cl)cc1 ?
LDHA inh: inactive

Results for CC1(c2ccc3ccccc3c2)NC(=O)N(CC(=O)N2CCN(S(=O)(=O)c3ccccc3F)CC2)C1=O (stereo not drawn) ?
LDHA inh: inactive; Gal4-VP16 FLuc: inactive; RORgamma inh: inconclusive; TDP1 cell noCPT: 23.1µM; DT40 TDP1 CPT: inconclusive; IL1B secr inh: inactive

How did CSc1ccccc1OCc1cc(C(=O)N2CCNC(=O)C2)no1 do in these assays?
LDHA inh: inactive; Gal4-VP16 FLuc: inactive; RORgamma inh: inactive; TDP1 cell noCPT: inactive; DT40 TDP1 CPT: inactive; IL1B secr inh: inactive

Results for CC(=O)Nc1nc2ccccc2n1CCOc1ccccc1Cl ?
LDHA inh: inactive; Gal4-VP16 FLuc: 1.26µM; RORgamma inh: 0.794µM; TDP1 cell noCPT: 14.6µM; DT40 TDP1 CPT: inconclusive; IL1B secr inh: inactive

Results for CCCn1c(C)cc(C(=O)CSc2n[nH]c(C3CC3)n2)c1C ?
LDHA inh: inactive

What do the screens show for `CCOc1c(Br)cc(C(N)=O)cc1OC`?
LDHA inh: inactive; Gal4-VP16 FLuc: inactive; RORgamma inh: inactive; TDP1 cell noCPT: inactive; DT40 TDP1 CPT: inactive; IL1B secr inh: inactive

Results for Cc1sc2ncnc(N3CCN(Cc4ccccc4)CC3)c2c1-c1ccc(F)cc1 ?
LDHA inh: inactive; Gal4-VP16 FLuc: inactive; RORgamma inh: inactive; TDP1 cell noCPT: inconclusive; DT40 TDP1 CPT: inconclusive; IL1B secr inh: -55

Results for Cc1ccccc1OCc1nnc(SCc2c(Cl)cccc2Cl)n1C ?
LDHA inh: inactive

What do the screens show for `O=C(NNC(=S)NC1CCCCC1)c1ccc2c(c1)OCO2`?
LDHA inh: inactive; Gal4-VP16 FLuc: inconclusive; RORgamma inh: inactive; TDP1 cell noCPT: 18.4µM; DT40 TDP1 CPT: inconclusive; IL1B secr inh: inactive

How did COc1ccccc1C1c2c(ncn(-c3ccccc3)c2=N)Oc2ccc3ccccc3c21 (stereo not drawn) do in these assays?
LDHA inh: inactive

How did OCC(Cc1ccccc1)Nc1c2ccccc2nc2ccccc12 (stereo not drawn) do in these assays?
LDHA inh: inactive; Gal4-VP16 FLuc: inactive; RORgamma inh: inactive; TDP1 cell noCPT: 16.4µM; DT40 TDP1 CPT: inconclusive; IL1B secr inh: -52.4

How did Cc1cccc(NCCC(=O)c2ccc(Br)cc2)c1 do in these assays?
LDHA inh: inactive; Gal4-VP16 FLuc: inactive; RORgamma inh: inactive; TDP1 cell noCPT: 23.1µM; DT40 TDP1 CPT: 23.1µM; IL1B secr inh: inactive

How did COc1cc2sc(-c3ccccc3OC)c(-c3ccc(OCCN4CCOCC4)cc3)c2cc1OC do in these assays?
LDHA inh: inactive; TDP1 cell noCPT: inconclusive; DT40 TDP1 CPT: inconclusive; IL1B secr inh: inactive

What do the screens show for `CN(Cc1ccccc1)C(=O)CSc1nnc(COc2ccc(Cl)cc2)n1C`?
LDHA inh: inactive

Results for COc1ccc(/C=C/C(=O)NCCc2c[nH]c3ccccc23)cc1OC ?
LDHA inh: inactive; Gal4-VP16 FLuc: inactive; RORgamma inh: inconclusive; TDP1 cell noCPT: inconclusive; DT40 TDP1 CPT: inconclusive; IL1B secr inh: inactive

How did CN(C)CCCNc1nc(-c2ccccc2)nc2ccccc12 do in these assays?
LDHA inh: inactive; Gal4-VP16 FLuc: inactive; RORgamma inh: inactive; TDP1 cell noCPT: inactive; DT40 TDP1 CPT: inactive; IL1B secr inh: inconclusive

Results for Cc1cccc(NC(=O)Cn2nnc(-c3nc(-c4ccncc4)no3)c2N)c1 ?
LDHA inh: inactive; TDP1 cell noCPT: inconclusive; DT40 TDP1 CPT: inactive

Results for O=C(Nc1ccc2c(c1)OCO2)Nc1ccccc1F ?
LDHA inh: inactive; Gal4-VP16 FLuc: inactive; RORgamma inh: inactive; TDP1 cell noCPT: 5.8µM; DT40 TDP1 CPT: 9.2µM; IL1B secr inh: inconclusive

What do the screens show for `COc1ccc(CCNc2oc(C(C)C)nc2C#N)cc1`?
LDHA inh: inactive

What do the screens show for `COc1cc(Nc2nc3ccccc3nc2NS(=O)(=O)c2cc(C)ccc2C)cc(OC)c1`?
LDHA inh: inactive

What do the screens show for `CCn1cc(C(=O)NCCc2ccc(OC)cc2)c(=O)c2ccc(C)nc21`?
LDHA inh: inactive; Gal4-VP16 FLuc: inactive; RORgamma inh: inactive; TDP1 cell noCPT: 23µM; DT40 TDP1 CPT: inconclusive; IL1B secr inh: inactive

Results for O=C1N[C@@H](Cc2c[nH]c3ccccc23)COC(=O)[C@@H](Cc2ccc(F)cc2)C/C=C\C[C@H]1CC(=O)N(CCO)Cc1ccccc1 ?
LDHA inh: inactive; TDP1 cell noCPT: 21µM; DT40 TDP1 CPT: inconclusive; IL1B secr inh: inconclusive

What do the screens show for `O=C(CSc1nc(C2CC2)nc2ccccc12)Nc1ccccc1`?
LDHA inh: inactive; Gal4-VP16 FLuc: inactive; RORgamma inh: inactive; TDP1 cell noCPT: inconclusive; DT40 TDP1 CPT: inactive; IL1B secr inh: -60.8

What do the screens show for `CCCCCn1c(COc2ccc(C(C)(C)C)cc2)n[nH]c1=S`?
LDHA inh: inactive

Results for CN(CC(=O)Nc1c(Cl)cccc1Cl)C(=O)CCC(=O)c1ccccc1 ?
LDHA inh: inactive; TDP1 cell noCPT: inactive; DT40 TDP1 CPT: inactive; IL1B secr inh: inactive

Screening results from PubChem BioAssay.
